Laboratory results from ChEMBL document CHEMBL3988442, “University of Dundee, Small-Polar-MMV Screening Library” (2021).
In all, about 48,000 compounds went through this assay and about 13,000 (27%) showed an effect of 50% or more. Some of the results follow.

System: Wolbachia pipientis
Experiment: Anti-Wolbachia Cell-Based Screen
Format: functional
Set-up: scale not given: in the data most compounds retested in dose-response had high values
Conditions: 5 µM

Row | Structure (SMILES) | Percent Effect
1 | CCc1n[nH]c(C2CN(C(=O)c3ccnc(N(C)C)c3)CCO2)n1 (centres undefined) | 149.1%
2 | COc1ccccc1OC1CCN(Cc2cnc(N(C)C)nc2)CC1 | -4.548%
3 | O=C(CO)N1CCC(CCc2ccnc(Nc3cnccn3)c2)CC1 | 125.8%
4 | CC(C)CNC(=O)C1=NOC2(CCN(Cc3ccoc3)C2)C1 (centres undefined) | 98.99%
5 | CSCCc1ccc(NC(=O)NC(C)Cn2cncn2)cc1 (centres undefined) | -13.08%
6 | CCc1nn(C)c(Cl)c1CN1CCN(c2ccc(Cl)nn2)CC1 | -2.423%
7 | CCc1c(NCc2ccncc2)cnn1CC(C)C | -6.7%
8 | CCC(CO)N(Cc1cccnc1)Cc1ccc(-c2ccn[nH]2)s1 (centres undefined) | 4.35%
9 | O=C(O)C(F)(F)F.O=C(O)C(F)(F)F.OCCN1CC2(CCN(CC3CC3)CC2)c2ccccc21 | -29.18%
10 | CN(Cc1nc2ccccc2s1)C1CCCN(c2cccnn2)C1 (centres undefined) | 143.8%
11 | O=C(c1ccccn1)N1CCCC(c2cc(C(F)F)n3ncnc3n2)C1 (centres undefined) | 111.1%
12 | Cc1ccccc1-n1cc(CN(C)C[C@@H]2CCCN3CCCC[C@H]23)cn1 | 9.143%
13 | CC(C)c1cc(NC2CCN(C(=O)N3CCCC3)CC2)ncn1 | -23.56%
14 | COc1ccc(S(=O)(=O)NCCC(O)c2ccoc2)c(C)c1 (centres undefined) | 14.16%
15 | COc1ccccc1NCC(=O)NCc1ccc(-c2ccn[nH]2)cc1 | -17.15%
16 | O=C(NCCn1cnc(C2CCCC2)cc1=O)NCc1cccs1 | 5.486%
17 | CS(=O)(=O)Cc1cccc(C(=O)NCC2Cc3ccccc3O2)c1 (centres undefined) | -6.812%
18 | Cn1cc(N2C(=O)CC[C@@H]3[C@H]2CCN3CC2CCOCC2)cn1.O=C(O)C(F)(F)F | 100.5%
19 | Cc1cc(C)n(CCC(=O)N2CCC(c3nc(C(C)C)no3)CC2)n1 | 8.819%
20 | CN(C)Cc1noc2c1CN(Cc1ccc[nH]1)CC2 | 98.7%
21 | O=C(CCc1ccsc1)N1CCCC(n2cncn2)C1 (centres undefined) | 119.5%
22 | O=C(NCC(O)c1ccc(F)cc1F)c1ccccc1 (centres undefined) | 4.07%
23 | CCN(CC)C(=O)c1nnc2ccc(N3CCOCC3)cc2n1 | -10.33%
24 | CCOC(=O)CN(CC(F)(F)F)C(=O)c1nc(C)n2ccccc12 | -24.45%
25 | CN(C)Cc1nnc(C2CCN(C(=O)CCc3cccs3)CC2)n1C | -18.7%
26 | COc1ncccc1CNC(=O)c1cccc(C)n1 | 6.477%

Row | Structure (SMILES) | Percent Effect
27 | CNC(=O)CN1CCC(c2nn(C)c(=O)n2-c2ccccc2)CC1 | 1.276%
28 | Cc1cc(Cn2cc(C(C)Cc3ccc4c(c3)OCO4)nn2)n[nH]1 (centres undefined) | 3.819%
29 | COC(=O)C(CNC(=O)Nc1nncs1)Cc1ccc(O)cc1 (centres undefined) | -7.051%
30 | O=C(O)C(F)(F)F.O=C(c1cnccn1)N1C[C@@H]2C[C@@H](c3nc(C4CC4)cs3)O[C@@H]2C1 | 97.61%
31 | CSC1(CNc2ccc(Br)cn2)CCOCC1 | -9.614%
32 | O=C1CCC2(CCN(Cc3ccoc3)CC2)N1OCc1ccccc1F | -6.682%
33 | c1ccc(OCCN2CCCC(c3noc(C4CC4)n3)C2)cc1 (centres undefined) | -2.8%
34 | CC(C)COC(C)C(=O)N1CCC(C)CC1 (centres undefined) | -15.15%
35 | Cc1c(Br)cccc1C(=O)NCCC1CCCNC1.Cl (centres undefined) | 6.591%
36 | CC1=C(C#N)C(=O)NC(=O)/C1=C\c1c(C)nn(-c2ccc(Cl)cc2)c1O | 109.3%
37 | Cc1cccc(OCCC(=O)N2CCCN(CC(N)=O)CC2)c1C | -3.511%
38 | Cc1noc(CNC(=O)NCCc2ccc(Cl)cc2)n1 | -5.738%
39 | CSc1ccc(C(=O)N2CCCC(Nc3ccc(F)cc3)C2)cc1 (centres undefined) | -32.55%
40 | CN(Cc1ccc(F)cc1)CC1(O)CCN(C(=O)c2ccn(C)n2)C1 (centres undefined) | 136.3%
41 | COCC(=O)N1CCC(c2nc3ccc(-c4ccncc4)cn3n2)CC1.O=C(O)C(F)(F)F | 3.081%
42 | CC(C)COCC(NC(=O)c1cccnc1)c1ccco1 (centres undefined) | -0.4808%
43 | COc1ccccc1[C@@H]1CN(Cc2cc(C(C)(C)C)[nH]n2)C[C@H]1C(=O)O | -3.476%
44 | COc1ccccc1OCC(=O)NS(=O)(=O)c1ccc(Cl)s1 | 123.5%
45 | CCCn1cc(C(=O)N(C)Cc2nc(-c3ccccn3)no2)c(C)n1 | 4.948%
46 | CC(C)(C)OC(=O)N1CCCC[C@H]1C(=O)NCc1nccs1 | 1.043%
47 | CC(=O)N1CCOC2(CCCN(Cc3ccc(N(C)C)cc3)C2)C1 (centres undefined) | -2.682%
48 | CN(Cc1ccc(Cl)s1)C(=O)CN1CC(n2cccn2)C1 | -39.44%
49 | CC(=O)N1CCN(C(=O)NCCCN(C)S(C)(=O)=O)CC1 | -13.58%
50 | Cc1noc(C)c1CNC(=O)N1CCC(OCC2CC2)CC1 | 12.01%
51 | Cc1cccnc1CN1CCN(CC(=O)N(C)C)[C@@H]2CS(=O)(=O)C[C@@H]21 | 1.676%
52 | CCC(=O)N1CCC(c2nnc(Cn3cncn3)n2C2CC2)CC1 | -3.377%

Row | Structure (SMILES) | Percent Effect
53 | O=C(NCC1CC2(CO1)CN(Cc1cccs1)C2)C1CCC1.O=C(O)C(F)(F)F (centres undefined) | 112.2%
54 | CCc1cc(=O)[nH]c2nnc(SCC(=O)NC)n12 | -1.194%
55 | COc1ccc(CN2C[C@H](OCC3CCOCC3)[C@H]3COC[C@H]32)cc1.O=C(O)C(F)(F)F | 2.727%
56 | CS(=O)(=O)NC1CCCN(C(=O)NCc2cc[nH]n2)C1 (centres undefined) | -1.074%
57 | Cc1ccc(C(=O)N(C)CC(=O)NCC(F)(F)F)cn1 | 99.88%
58 | CC(=O)c1ccc(Cl)c(Cl)c1OCC(=O)NC(C)C | -9.893%
59 | O=C(c1cc(Cl)c2c(c1)OCCCO2)N(CC1CCOC1)C1CC1 (centres undefined) | -3.487%
60 | CC(=O)N(C)CC(=O)NC1(c2ccc(F)cc2)CCCC1 | -10.47%
61 | CN(C)CC1CN(Cc2cccc(C(=O)N(C)C)c2)CCO1 (centres undefined) | 13.75%
62 | COc1ccc2cc(C(=O)N3CCCCC3Cn3cccn3)[nH]c2c1 (centres undefined) | -2.712%
63 | O=C1CCc2ccccc2N1CCCn1cnnn1 | -8.538%
64 | CN(CCCc1ccccc1)Cc1nc2c(cnn2C)c(=O)[nH]1 | -1.148%
65 | COc1ccc(CN2CC[C@@]3(C2)[C@H](O)CN(C)S3(=O)=O)cc1F | 137.9%
66 | CC(C)OCc1cccc(NC(=O)N2CCCC(CCC(N)=O)C2)c1 (centres undefined) | -9.131%
67 | Cn1ncnc1CCNC(=O)c1cc(Cl)c(Cl)n1C | -10.92%
68 | CCOCCCC(=O)NC1CCN(C(C)c2ccccc2)CC1 (centres undefined) | -0.8786%
69 | c1csc(-c2noc(CCCN3CCCC3Cn3cccn3)n2)c1 (centres undefined) | -9.384%
70 | O=C1[C@@H]2CCN(Cc3ccc(F)cc3)C[C@@H]2OCCN1c1cccnc1 | -21%
71 | Cc1nc(C(=O)Nc2cc(N3CCNC3=O)ccc2Cl)cs1 | -12.33%
72 | O=C(C1CCOCC1)N1CC[C@@H](O)[C@@H]1Cc1ccncc1 | 93.36%
73 | CN(C)Cc1cc(-c2nccn2CCc2cccnc2)ccc1O | -8.952%
74 | CN1CC2(CCN(Cc3ncc[nH]3)CC2)CC1=O | -5.481%
75 | COc1cc2cc3c(nc2cc1OC)OCCN(CC1CC1)C3 | 154.4%
76 | Cc1cc(C)cc(CN2C[C@@H]3OCCN(CC(=O)N(C)C)[C@@H]3C2)c1.O=C(O)C(F)(F)F | 122.5%
77 | CCOc1ccc2ccccc2c1CNCC1CCNCC1.Cl.Cl | 8.229%
78 | O=S1(=O)COCCN1CCOc1ccc(F)cc1 | -2.392%

Row | Structure (SMILES) | Percent Effect
79 | CNC(=O)C1CCN(c2nccc(CCC(F)(F)F)n2)C1 (centres undefined) | -10.68%
80 | Cc1nc2ccc(C(=O)N3CCN(CCO)[C@@H]4CS(=O)(=O)C[C@@H]43)cc2o1 | -12.01%
81 | CCn1c(C2CCCN(Cc3ccc(F)cc3Cl)C2)nn(C)c1=O (centres undefined) | -0.1084%
82 | CN(Cc1ncc[nH]1)c1nc(-c2ccccn2)nc2c1CCNCC2 | -0.01551%
83 | CCn1c(C)nnc1CN(C)C1CCN(CCn2cccn2)C1 (centres undefined) | 0.3298%
84 | CCOCc1ncn2c1CN(C(=O)Nc1cccc(F)c1)CC2 | 101.4%
85 | O=C1N(CC2CC2)C2(CCSCC2)NC12CCCC2 | -1.128%
86 | CCOCc1nc(N2CCCC2)sc1C(=O)NCc1ccco1 | 113.4%
87 | Cc1cc(CN2CCN(c3nn4cc(C)nc4s3)CC2)on1 | 9.459%
88 | Cc1ccc(NC2CCN(C(=O)c3c(C)noc3C)CC2)nn1 | 4.919%
89 | COc1cc(N2CCC3(CCN(Cc4nccs4)CC3)C2)ncn1.O=C(O)C(F)(F)F | 189%
90 | Cc1nc[nH]c1-c1nnc(SCC(=O)O)n1-c1ccccc1C(F)(F)F | -17.22%
91 | Cn1cc(C(O)CNC(=O)c2sccc2OC(F)F)cn1 (centres undefined) | -0.7442%
92 | CC(C)Cc1noc(CNc2cccc(-c3nnnn3C)c2)n1 | 3.895%
93 | CCCn1c(NC(=O)CNC(=O)OCC)nc2ccccc21 | -6.336%
94 | CN(C(=O)CN1CCC(c2cc3ccccc3[nH]2)CC1)C(C)(C)C#N | -0.1259%
95 | O=C(c1cncnc1)N1CCCC(c2nccs2)C1 (centres undefined) | 117.1%
96 | COCc1nccc(C2CCCN(Cc3ccc(C#N)cc3F)C2)n1 (centres undefined) | 7.365%
97 | CCc1cc(N(C)Cc2c(C)nn(C)c2C)n2nccc2n1 | -6.903%
98 | COc1ccccc1CC1CCCN(CCC#N)C1 (centres undefined) | -6.976%
99 | CN1CC(Oc2ccc(Cl)cc2)=NC(SCC(=O)Nc2ccccc2)=N1 | 25.95%
100 | COc1ccc(C2CCCN2C(=O)Nc2ccc(OC)nc2)cc1 (centres undefined) | 2.775%
101 | CC(C)C(=O)N(C)Cc1nc(N2CCCC2)ncc1-c1ccncc1.Cl | 82.87%
102 | COCCCN(Cc1ccncc1)C(=O)CSc1ccc(F)cc1 | -0.07203%
103 | O=C(NCCCNC(=O)c1ccc(F)cc1F)c1cccc(O)c1 | 113.1%
104 | CCOC(=O)c1nc(COc2c(C)occc2=O)no1 | 107.7%
